Screening data deposited in PubChem by National Center for Advancing Translational Sciences (NCATS).
In the library only some 0.43% were active in any assay of this set; here they are far more common.
aGlu spleen mod = inhibits or activates alpha-glucosidase in human spleen homogenate; Potency, µM (titrated, usually from 79.9 µM), without a hit: top-dose activity change, negative = inhibition, actives largely listed as inhibitors; actives 0.006% (n = 240,000); human spleen homogenate, 4-MU-alpha-glucoside fluorescence; AID 2112; P10253;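 also: potency is read from the fitted curve at half-maximal effect; 0% = enzyme with vehicle and -100% = no enzyme basal signal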
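Human spleen homogenate (1 ug) with 4-methylumbelliferyl-alpha-D-glucopyranoside (1 mM final) in 50 mM citrate/phosphate pH 5.0, 0.01% Tween-20; 40 min at 37 C. Stopped at pH 10; 4-MU fluorescence Ex 365/Em 440 nm; AC50 by Hill fit.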
GLA inh pH 4.5 = alpha-galactosidase A (human) inhibition, pH 4.5; P06280; purified enzyme, 4-MU-alpha-Gal fluorescence, pH 4.5; activity change, negative = inhibition, % at 105 µM; 230,000 tested, under 10 active; AID 1467;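 also: 0% = full activity with enzyme and -100% = basal without enzyme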
GAA glycogen = alters human alpha-glucosidase cleavage of glycogen; actives 0.38% (n = 300,000); AID 2100; Potency, µM (series often up to 76.4 µM), for inactives: top-dose activity change, negative = inhibition, most hits filed as inhibitors; recombinant GAA, glycogen substrate, Amplex Red glucose oxidase fluorescence;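 also: potency is read from the fitted curve at half-maximal effect; 0% = full enzyme reaction and -100% = no-enzyme basal signal; the screen sought inhibitors and activators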
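Natural-substrate format: glycogen cleavage by 4 nM human enzyme, glucose read by Amplex Red coupling (Ex 573, Em 610 nm). Normalized to enzyme and no-enzyme controls.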
aGal spleen mod = inhibits or activates alpha-galactosidase in human spleen homogenate; P06280; human spleen homogenate, 4MU-alpha-Gal fluorescence, 40 min; Potency, µM (doses to about 80 µM), for inactives: at the highest dose activity change, negative = inhibition, actives largely listed as inhibitors; actives 0.008% (n = 240,000); AID 2107;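 also: potency is read from the fitted curve at half-maximal effect; 0% = enzyme with vehicle and -100% = no enzyme basal signal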
Target sequence (P06280 32-429 limits assumed): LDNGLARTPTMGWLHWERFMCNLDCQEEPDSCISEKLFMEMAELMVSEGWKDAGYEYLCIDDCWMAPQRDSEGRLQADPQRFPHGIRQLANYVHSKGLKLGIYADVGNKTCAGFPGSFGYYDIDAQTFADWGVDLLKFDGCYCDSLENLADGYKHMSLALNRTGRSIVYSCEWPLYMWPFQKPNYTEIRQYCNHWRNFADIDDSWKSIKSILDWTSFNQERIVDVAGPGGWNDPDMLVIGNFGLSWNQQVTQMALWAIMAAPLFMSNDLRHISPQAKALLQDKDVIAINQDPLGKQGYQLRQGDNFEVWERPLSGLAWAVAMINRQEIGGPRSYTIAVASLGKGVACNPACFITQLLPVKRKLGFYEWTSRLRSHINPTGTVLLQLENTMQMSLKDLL
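Spleen homogenate 1 ug + cpd (titration) + 4-MU-alpha-D-galactopyranoside 1 mM; 37C 40 min; 50 mM citrate/phosphate pH 5.0, 0.01% Tween-20; stop pH 10; fluorescence 365/440; AC50 via Hill.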
GAA inh = inhibitors of human lysosomal alpha-glucosidase | Potency, µM (doses to about 76.9 µM), for inactives: at the highest dose activity change, negative = inhibition, usual class: inhibitors | actives 0.005% (n = 200,000) | P10253 | AID 1466 | purified human GAA, 4-MU-alpha-glucoside fluorescence;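 also: potency is read from the fitted curve at half-maximal effect; plate controls were uninhibited enzyme wells for no effect and no-enzyme background for full effect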
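Activity normalized between no-enzyme (basal) and enzyme-only wells. Conditions: 4 nM human enzyme, 400 uM fluorogenic substrate, citrate/phosphate pH 5.0 with Tween-20, 20 min room temperature, compounds up to 77 uM.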
N370S GC = inhibits or activates N370S mutant glucocerebrosidase. P04062. Potency, µM (doses to about 59.4 µM), inactives show top-dose activity change, negative = inhibition, actives largely listed as inhibitors. actives 0.092% (n = 330,000). N370S GC spleen homogenate, 4MU-glucoside fluorescence;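 also: potency is read from the fitted curve at half-maximal effect; 0% = full enzyme activity and -100% = no enzyme basal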
* hit, by the source's call; ? = inconclusive; / = not tested or not shown; ! = repeats disagree; [ ] = dose if it differs, or a comment. Calls follow the shape of the dose curve; as a rule, active = well fitted curve in the direction sought with a large enough effect; inconclusive = small, poorly fitted or top-dose-only effect, or another doubt; inactive = no such curve, though single readings can be large; an effect the other way counts as inactive or inconclusive.

SMILES	aGlu spleen mod	GLA inh pH 4.5	GAA glycogen	aGal spleen mod	GAA inh	N370S GC
O=C(Nc1ccc(COc2ccccc2)cc1)Oc1ccccc1N1CCOCC1	0%	-3	4µM*	0%	-8%	0%
C[C@]12CC[C@H]3[C@@H](CCC4=CC(=O)CC[C@@H]43)[C@@H]1CC[C@@H]2O	-2%	-4	/	-8%	/	?
CN1C(=O)C(Cc2ccc3c(c2)OCO3)C(=O)N(C)C1=O	-5%	-2	40µM*	3%	-4%	/
CCOC(=O)c1c(C)n(CCN2CCN(C)CC2)c2ccc(OC)cc12	0%	-6	4%	-4%	-7%	-7%
O=C1CC(c2cccnc2)=NN1c1ccccc1	2%	-3	-19%	1%	-9%	-6%
CN(C(=O)Cc1ccc(Cl)c(Cl)c1)C(CN1CCCC1)c1cccc(N=C=S)c1 (configuration not stated)	3%	/	/	-1%	/	-6%
O=C1CC(N(O)c2ccccc2)C(=O)N1Cc1ccccc1 (configuration not stated)	2%	5	32µM*	0%	-6%	-6%
CCCN1CCCC2Cc3nc(N)ncc3CC21 (configuration not stated)	0%	/	/	-15%	/	18%
O=c1c2ccccc2[se]n1-c1ccccc1	-5%	-2	-6%	-25%	-8%[15.4 µM]	22µM*!
COC(=O)[C@H]1[C@H](c2ccccc2)C(=O)[C@@]2(O)c3ccccc3O[C@@]12c1ccccc1	-8%[17.4 µM]	/	/	-5%[17.5 µM]	/	4%[12.8 µM]
ON1C2CCCCC2N(O)C1c1ccccc1F (configuration not stated)	-4%	6	8.8µM*	-20%	1%	-2%
CC[C@H](C)[C@H](NC(=O)[C@@H](N)Cc1ccc(O)cc1)C(=O)NCC(=O)N[C@@H](CO)C(=O)N[C@@H](CCCN=C(N)N)C(N)=O	6%	/	/	-4%	/	1%
O=C1CC(NC(=O)C(F)(F)F)=NN1c1ccccc1	-12%	-11	18µM*	0%	4%	-7%
CCOC(=O)N(C)C(=O)CSP(=S)(OCC)OCC	-9%	/	/	-11%	/	-5%
CCCC/C(C)=C/[C@@H](NP(=O)(c1ccccc1)c1ccccc1)c1ccccc1	2%	-1	1.3µM*	7%	?	-3%
O=c1cc(-c2ccc(O)c(O)c2)oc2c(C3O[C@H](CO)[C@@H](O)[C@H](O)[C@H]3O)c(O)cc(O)c12 (some centres not stated)	-16%	-14	4.5µM*	-9%	?	-18%
N#Cc1c(/N=C/c2c(O)n(Cc3ccco3)c(=O)[nH]c2=O)sc2c1CCCC2	-5%	-4	14µM*	-18%	11%	2%
CCOC(=O)C1(CCOc2ccccc2)CCN(Cc2cnc(SC)nc2)CC1	-1%	7	4%	1%	1%	20µM*
CC1(C)[C@H](C(=O)O[C@H](C#N)c2cccc(Oc3ccccc3)c2)[C@@H]1C=C(Br)Br	-1%	/	/	7%	/	-14%
C[C@]12CC[C@@H]3c4cc(O)c(O)cc4CC[C@H]3[C@@H]1CC[C@@H]2O	7%	-11	3.1µM*	4%	-34%[15.4 µM]	-9%
CNc1ccc2oc(C[C@@H]3OC4(CC[C@@H]3C)O[C@H]([C@@H](C)C(=O)c3ccc[nH]3)[C@H](C)C[C@H]4C)nc2c1C(=O)O (some centres not stated)	-15%	/	/	13%	/	9%
Oc1ccc(C[C@H]2NCCc3cc(O)c(O)cc32)cc1O	/	/	?	/	/	-9%
CN1C(=O)C(Cc2ccsc2)C(=O)N(C)C1=O	0%	-3	6%	-6%	-13%	0%
C[C@]12CC[C@@H]3c4ccc(O)c(O)c4CC[C@H]3[C@@H]1CC[C@@H]2O	11%	-22	8.8µM*	11%	-13%[15.4 µM]	-4%
CN1CCN(c2ccc(NC(=O)Oc3ccccc3)cc2)CC1	-3%	0	?	5%	4%	-12%
SMILES	aGlu spleen mod	GLA inh pH 4.5	GAA glycogen	aGal spleen mod	GAA inh	N370S GC
CNC(=O)Oc1cccc2ccccc12	-3%	1	35µM*	0%	/	2%
Cc1ccc(N2C(=O)NC(=O)/C(=C\c3cc(C)n(-c4ccc(C(=O)O)cc4)c3C)C2=O)cc1	/	/	5%	/	/	-8%
Oc1ccc(CC2CC3CCN2CC3)cc1O (configuration not stated)	-2%	-5	3.5µM*	-1%	1%	-6%
CCCCC/C=C\C/C=C\C/C=C\C/C=C\CCCC(=O)Nc1ccc(O)cc1	0%	-8	32µM*	-4%	?	-14%
O=C(NC1CCCCC1)c1cn(CCN2CCOCC2)c2cc(Cl)ccc2c1=O	-7%	/	/	4%	/	-7%
Cc1cc(/C=C2\C(=O)NC(=O)N(c3ccc(F)cc3)C2=O)c(C)n1-c1ccc(C(=O)O)cc1	0%	-20	?	13%	28µM*	/
C[C@@H]1CC[C@H]2[C@H](C)[C@H]3CC[C@@]4(O)[C@@H]5CC(=O)[C@H]6CC(=O)CC[C@]6(C)[C@H]5C[C@H]4[C@@H]3CN2C1	-7%	/	/	-16%	/	-7%
CC12CCCCC1N(O)CN2O (configuration not stated)	2%	5	18µM*	5%	-1%	-16%
Cc1cc2c(s1)Nc1ccccc1N=C2N1CCN(C)CC1	-3%	0	5.6µM*	-6%	0%[15.4 µM]	-5%
NC(=O)CF	-4%	/	/	9%	/	-1%
CC1(C)N(O)C2CCCCC2N1O (configuration not stated)	-3%	-2	-22%	-5%	-1%	4%
COc1ccc2c(c1)c(CCN1CCOCC1)c(C)n2C(=O)c1cccc(Cl)c1Cl	-1%	-6	/	0%	/	13µM*
